Measured values reported in PubChem BioAssay (EPA / NIEHS).
“And” between values parts separate entries of the source, which are not always exact repeats. Equal entries are not always repeated. Inconclusive results are not listed. Where a structure was tested more than once in an assay, its records may differ in their call. The source made the active and inactive calls. Rule for the calls: active = hit-call score of the fitted dose curve at least 0.9, where 1 is the maximum; inconclusive = response in the unintended direction; inactive = score below 0.9.

Target: GAL4 Transcription Factor (Internal Marker), GAL4 (gene 855828) (UniProt P04386)
Assay: ATG_GAL4_XSP2: Attagene TRANS-FACTORIAL Multi-Species (XSP2) HepG2 Assay for GAL4 Transcription Factor (Internal Marker) (AID 2283814);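 note: GAL4 reporter mRNA background control in MRTU transfected cells not a receptor target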
How it was run: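 HepG2 cells transiently transfected with GAL4-UAS reporter units, stimulated with 3 nM 6-alpha-fluorotestosterone plus 1.5 nM norgestrel, dosed 24 h. Reporter mRNA by RT-PCR/capillary electrophoresis; gain-of-signal fit versus DMSO, background control.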

GAL4 Transcription Factor (Internal Marker), GAL4 (gene 855828), sequence (P04386 whole entry, looked up, the tested form may be a part): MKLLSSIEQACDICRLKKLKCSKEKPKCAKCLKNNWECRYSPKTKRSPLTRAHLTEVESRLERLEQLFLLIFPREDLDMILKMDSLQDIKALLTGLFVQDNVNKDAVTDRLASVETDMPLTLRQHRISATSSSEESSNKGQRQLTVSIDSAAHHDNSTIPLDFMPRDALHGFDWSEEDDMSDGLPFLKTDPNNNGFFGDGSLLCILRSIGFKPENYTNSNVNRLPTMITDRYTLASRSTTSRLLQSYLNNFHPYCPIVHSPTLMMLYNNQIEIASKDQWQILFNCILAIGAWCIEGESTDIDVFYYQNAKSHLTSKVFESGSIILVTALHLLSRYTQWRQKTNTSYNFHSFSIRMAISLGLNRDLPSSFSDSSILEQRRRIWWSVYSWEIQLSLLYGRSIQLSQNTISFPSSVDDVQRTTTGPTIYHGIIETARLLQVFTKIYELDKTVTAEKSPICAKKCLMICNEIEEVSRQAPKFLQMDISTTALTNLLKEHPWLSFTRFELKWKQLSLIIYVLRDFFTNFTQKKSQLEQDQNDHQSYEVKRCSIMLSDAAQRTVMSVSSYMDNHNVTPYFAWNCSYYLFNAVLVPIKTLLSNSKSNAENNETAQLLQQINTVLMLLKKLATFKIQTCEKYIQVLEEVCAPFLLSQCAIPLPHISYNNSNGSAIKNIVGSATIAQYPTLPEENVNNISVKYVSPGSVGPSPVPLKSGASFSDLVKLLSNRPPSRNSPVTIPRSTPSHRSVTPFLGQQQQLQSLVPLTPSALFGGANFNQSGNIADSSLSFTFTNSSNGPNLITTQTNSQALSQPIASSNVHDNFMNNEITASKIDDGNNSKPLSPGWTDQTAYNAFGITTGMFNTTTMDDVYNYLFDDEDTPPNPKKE

Structure (SMILES)	outcome
Cc1cc(=O)oc2cc(N(C)C)ccc12	inactive
CCCCC(CC)COC(=O)c1ccc(O)cc1 (stereo unspecified)	inactive
OCc1cccc(Oc2ccccc2)c1	inactive

System: turtle Androgen Receptor (AR), gene 101947425
Assay: ATG_trAR_XSP2: Attagene TRANS-FACTORIAL Multi-Species (XSP2) HepG2 Assay for turtle Androgen Receptor (AR) (AID 2283815);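 for AC50: reporter mRNA from a Gal4 chimera of turtle AR measured by RT-PCR; potency for gain of reporter signal meaning activation above DMSO baseline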
How it was run: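 HepG2 cells transiently transfected with GAL4-UAS reporter units for chimeric NR-Gal4 receptors; 24 h dosing in presence of 3 nM 6-alpha-fluorotestosterone and 1.5 nM norgestrel. Reporter mRNA by RT-PCR and capillary electrophoresis, gain of signal versus DMSO.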

Structure (SMILES)	AC50	outcome
O=c1c(O)c(-c2ccc(O)cc2)oc2cc(O)cc(O)c12	3.01 µM (active) and 1.32 µM (active)	
CCCCC(CC)COC(=O)c1ccc(O)cc1 (stereo unspecified)	53.2 µM (active)	
Oc1ccc2cc(SSc3ccc4cc(O)ccc4c3)ccc2c1		inactive

Target: zebrafish Estrogen Receptor (ER1), esr1 (gene 259252) (UniProt P57717)
Assay: ATG_zfER1_XSP2: Attagene TRANS-FACTORIAL Multi-Species (XSP2) HepG2 Assay for zebrafish Estrogen Receptor (ER1) (AID 2283816)
How it was run: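 HepG2 cells transiently transfected with a GAL4-UAS reporter and a chimeric zebrafish ER1-Gal4 construct, dosed 24 h. Reporter mRNA quantified by RT-PCR, labelling, HpaI digestion and capillary electrophoresis, relative to DMSO.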

zebrafish Estrogen Receptor (ER1), esr1 (gene 259252), sequence (P57717 whole entry, looked up): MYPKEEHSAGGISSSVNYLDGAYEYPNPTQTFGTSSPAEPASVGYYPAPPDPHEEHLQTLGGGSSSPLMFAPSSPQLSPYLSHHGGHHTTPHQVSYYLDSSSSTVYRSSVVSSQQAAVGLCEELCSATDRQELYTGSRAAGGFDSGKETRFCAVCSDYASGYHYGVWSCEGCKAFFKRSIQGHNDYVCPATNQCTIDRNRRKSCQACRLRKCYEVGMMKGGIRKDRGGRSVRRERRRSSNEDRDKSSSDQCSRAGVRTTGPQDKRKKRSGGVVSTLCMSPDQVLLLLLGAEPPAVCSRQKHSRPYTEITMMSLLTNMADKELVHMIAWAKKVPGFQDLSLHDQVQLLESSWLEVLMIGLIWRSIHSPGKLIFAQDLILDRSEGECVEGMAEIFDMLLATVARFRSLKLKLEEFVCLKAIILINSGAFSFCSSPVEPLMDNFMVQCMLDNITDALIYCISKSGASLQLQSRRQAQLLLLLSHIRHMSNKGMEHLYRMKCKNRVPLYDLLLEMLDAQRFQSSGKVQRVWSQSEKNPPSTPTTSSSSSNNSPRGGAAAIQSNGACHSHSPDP

Structure (SMILES)	AC50	outcome
O=c1c(O)c(-c2ccc(O)cc2)oc2cc(O)cc(O)c12	1.68 µM (active) and 954 nM (active)	
BrCc1cccc(Oc2ccccc2)c1	100 µM (active)	inactive
Cc1cc(=O)oc2cc(N(C)C)ccc12		inactive
CCCCC(CC)COC(=O)c1ccc(O)cc1 (stereo unspecified)	52.2 µM (active)	
Oc1ccc2cc(SSc3ccc4cc(O)ccc4c3)ccc2c1	2.96 µM (active)	inactive
Clc1ccc(C(c2ccccc2Cl)C(Cl)Cl)cc1 (stereo unspecified)	4.61 µM (active) and 12.7 µM (active)	
OCc1cccc(Oc2ccccc2)c1	37.7 µM (active)	inactive

Target: chicken Estrogen Receptor (ERa), ESR1 (gene 396099) (UniProt P06212)
Assay: ATG_chERa_XSP2: Attagene TRANS-FACTORIAL Multi-Species (XSP2) HepG2 Assay for chicken Estrogen Receptor (ERa) (AID 2283817);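 note: actives raise reporter signal above DMSO so AC50 reflects ER activation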
How it was run: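 HepG2 cells transiently transfected with multiplexed GAL4-UAS reporter units expressing chimeric chicken ERa-Gal4; 24 h compound exposure. Reporter mRNA measured by RT-PCR with 6-FAM labelling, HpaI digestion and capillary electrophoresis; gain-of-signal fitted versus DMSO.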

chicken Estrogen Receptor (ERa), ESR1 (gene 396099), sequence (P06212 whole entry, looked up): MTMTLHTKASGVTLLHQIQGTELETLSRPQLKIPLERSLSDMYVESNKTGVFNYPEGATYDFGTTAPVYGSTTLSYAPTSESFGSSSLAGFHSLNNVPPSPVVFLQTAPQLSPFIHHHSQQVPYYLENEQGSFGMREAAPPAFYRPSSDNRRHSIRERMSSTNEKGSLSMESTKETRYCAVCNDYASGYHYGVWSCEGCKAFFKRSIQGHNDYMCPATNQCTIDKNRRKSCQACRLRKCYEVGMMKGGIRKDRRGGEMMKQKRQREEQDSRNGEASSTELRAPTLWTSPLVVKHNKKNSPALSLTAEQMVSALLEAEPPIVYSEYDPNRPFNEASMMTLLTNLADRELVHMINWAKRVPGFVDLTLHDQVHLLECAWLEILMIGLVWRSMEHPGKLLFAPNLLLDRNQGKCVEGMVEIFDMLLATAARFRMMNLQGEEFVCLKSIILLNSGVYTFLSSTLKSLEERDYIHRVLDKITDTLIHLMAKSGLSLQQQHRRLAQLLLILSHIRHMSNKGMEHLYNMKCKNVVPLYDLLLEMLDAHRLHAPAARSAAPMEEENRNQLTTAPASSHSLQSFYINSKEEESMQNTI

Structure (SMILES)	AC50	outcome
O=c1c(O)c(-c2ccc(O)cc2)oc2cc(O)cc(O)c12	3 µM (active) and 1.53 µM (active)	
BrCc1cccc(Oc2ccccc2)c1	27.5 µM (active) and 21.5 µM (active)	
Cc1cc(=O)oc2cc(N(C)C)ccc12	31.4 µM (active)	inactive
CCCCC(CC)COC(=O)c1ccc(O)cc1 (stereo unspecified)	6.15 µM (active)	
Oc1ccc2cc(SSc3ccc4cc(O)ccc4c3)ccc2c1	2.29 µM (active) and 634 nM (active)	
Clc1ccc(C(c2ccccc2Cl)C(Cl)Cl)cc1 (stereo unspecified)	3.1 µM (active) and 7.58 µM (active)	
OCc1cccc(Oc2ccccc2)c1	16 µM (active) and 6.22 µM (active)	

System: zebrafish Estrogen Receptor (ER2a), gene 317734
Assay: ATG_zfER2a_XSP2: Attagene TRANS-FACTORIAL Multi-Species (XSP2) HepG2 Assay for zebrafish Estrogen Receptor (ER2a) (AID 2283818);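 note: hits raise reporter mRNA so AC50 reflects activation of zebrafish ER2a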
How it was run: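 HepG2 cells transiently transfected with GAL4-UAS reporter units and chimeric zebrafish ER2a-Gal4, exposed 24 h; medium contains 3 nM 6-alpha-fluorotestosterone and 1.5 nM norgestrel. Reporter mRNA quantified by RT-PCR, HpaI digestion, capillary electrophoresis; gain versus DMSO.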

Structure (SMILES)	AC50	outcome
O=c1c(O)c(-c2ccc(O)cc2)oc2cc(O)cc(O)c12	1.61 µM (active) and 981 nM (active)	
BrCc1cccc(Oc2ccccc2)c1	19.2 µM (active) and 11.9 µM (active)	
Cc1cc(=O)oc2cc(N(C)C)ccc12	100 µM (active)	inactive
CCCCC(CC)COC(=O)c1ccc(O)cc1 (stereo unspecified)	33.4 µM (active)	
Oc1ccc2cc(SSc3ccc4cc(O)ccc4c3)ccc2c1	0.822 µM (active)	
Clc1ccc(C(c2ccccc2Cl)C(Cl)Cl)cc1 (stereo unspecified)	2.3 µM (active) and 2.61 µM (active)	
OCc1cccc(Oc2ccccc2)c1	23.5 µM (active) and 14.7 µM (active)	

System: chicken Androgen Receptor (AR), gene 422165
Assay: ATG_chAR_XSP2: Attagene TRANS-FACTORIAL Multi-Species (XSP2) HepG2 Assay for chicken Androgen Receptor (AR) (AID 2283819);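 note: hits raise reporter mRNA above DMSO so potency is for activation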
Procedure: ATG_XSP2_multi-species_TRANS is a cell-based, multiplexed assay created by modifying the existing Attagene TRANS-FACTORIAL system to include a panel of nuclear receptors from some or all the following species: human (Homo sapiens), mouse (Mus musculus), frog (Xenopus laevis), zebrafish (Danio rerio), chicken (Gallus gallus), and turtle (Chrysemys picta). The ECOTOX-FACTORIAL format uses HepG2, a human liver cell line, with measurements taken at 24 hours after chemical dosing in a 24-well plate. Xsp2 included 3 nM 6-alpha-fluorotestosterone and 1.5 nM norgestrel to stimulate the androgen receptor.ATG_chAR_XSP2 is one of 29 assay components measured or calculated from the ATG_XSP2_multi-species_TRANS assay. It is designed to make measurements of mRNA induction, a form of inducible reporter, as detected with fluorescence intensity signals by Reverse transcription polymerase chain reaction (RT-PCR) and Capillary electrophoresis technology.The assay endpoint ATG_chAR_XSP2 was analyzed in the positive analysis fitting direction relative to DMSO as the negative control and baseline of activity. Using a type of inducible reporter, measures of mRNA for gain-of-signal activity can be used to understand the reporter gene at the transcription factor-level as they relate to the gene AR. Furthermore, this assay endpoint can be referred to as a primary readout, because this assay has produced multiple assay endpoints where this one serves a reporter gene function. To generalize the intended target to other relatable targets, this assay endpoint is annotated to the nuclear receptor intended target family, where the subfamily is steroidal.
Human liver HepG2 cells are transiently transfected with multiple reporter transcription units (MRTUs) in 6-well plates using FuGene 6 reagent (Roche; 3 ml FuGene/1 mg DNA). The MRTU constructs are regulated by a cis-regulating element (promoter). […] A major difference between the CIS and TRANS system is that in CIS activities of endogenous TFs are measured, whereas the TRANS assay evaluates changes in activities of exogenous, chimeric NR-Gal4 proteins. […] At the end of 24 hour incubation, total RNA was isolated using TriZol reagent (Invitrogen). The isolated RNA is then reverse-transcribed using oligo(dT) primer and Mo-MLV reverse transcriptase (Invitrogen) with DNAse I (Ambion) treatment for 30 min. […] The fragments were purified using Qiaquick PCR columns (Qiagen), analyzed on an ABI 3130xL genetic analyzer (Applied Biosystems) with peak positions identified by using a set of X-rhodamine (ROX)-labeled MapMarker1000 molecular weight standards (BioVentures). […]

Structure (SMILES)	AC50	outcome
O=c1c(O)c(-c2ccc(O)cc2)oc2cc(O)cc(O)c12	3.26 µM (active) and 1.35 µM (active)	
CCCCC(CC)COC(=O)c1ccc(O)cc1 (stereo unspecified)	51.9 µM (active)	
Oc1ccc2cc(SSc3ccc4cc(O)ccc4c3)ccc2c1	40.7 µM (active)	inactive

System: frog Estrogen Receptor (ER), gene 398734
Assay: ATG_frER1_XSP2: Attagene TRANS-FACTORIAL Multi-Species (XSP2) HepG2 Assay for frog Estrogen Receptor (ER) (AID 2283821);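 note: hits raise reporter mRNA above DMSO baseline so potency means agonist or activator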
How it was run: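 HepG2, transient MRTU transfection, chimeric NR-GAL4/UAS reporters; 24 h compound exposure, 24-well. Readout: reporter mRNA via RT-PCR + capillary electrophoresis, fluorescence. Positive fit vs DMSO baseline.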

Structure (SMILES)	AC50	outcome
O=c1c(O)c(-c2ccc(O)cc2)oc2cc(O)cc(O)c12	2.48 µM (active) and 1.49 µM (active)	
BrCc1cccc(Oc2ccccc2)c1	7.78 µM (active) and 26.9 µM (active)	
Cc1cc(=O)oc2cc(N(C)C)ccc12	19.2 µM (active) and 27.6 µM (active)	
CCCCC(CC)COC(=O)c1ccc(O)cc1 (stereo unspecified)	49.9 µM (active)	
Oc1ccc2cc(SSc3ccc4cc(O)ccc4c3)ccc2c1		inactive
Clc1ccc(C(c2ccccc2Cl)C(Cl)Cl)cc1 (stereo unspecified)	2.74 µM (active) and 4.46 µM (active)	
OCc1cccc(Oc2ccccc2)c1	27 µM (active) and 27.1 µM (active)	

System: zebrafish Estrogen Receptor (ER2b), gene 317733
Assay: ATG_zfER2b_XSP2: Attagene TRANS-FACTORIAL Multi-Species (XSP2) HepG2 Assay for zebrafish Estrogen Receptor (ER2b) (AID 2283823);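 note: fitted upward as reporter gain over DMSO so potency reflects activation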
How it was run: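 Transcriptional induction measured as reporter mRNA (RT-PCR, fluorescent capillary electrophoresis) in transiently transfected HepG2 cells after 24 h dosing; DMSO served as negative control and baseline.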

Structure (SMILES)	AC50
O=c1c(O)c(-c2ccc(O)cc2)oc2cc(O)cc(O)c12	2.83 µM (active) and 1.85 µM (active)
BrCc1cccc(Oc2ccccc2)c1	34.9 µM (active) and 12.4 µM (active)
Cc1cc(=O)oc2cc(N(C)C)ccc12	77.1 µM (active) and 100 µM (active)
CCCCC(CC)COC(=O)c1ccc(O)cc1 (stereo unspecified)	16.3 µM (active)
Oc1ccc2cc(SSc3ccc4cc(O)ccc4c3)ccc2c1	2.56 µM (active) and 2.52 µM (active)
Clc1ccc(C(c2ccccc2Cl)C(Cl)Cl)cc1 (stereo unspecified)	2.37 µM (active) and 1.97 µM (active)
OCc1cccc(Oc2ccccc2)c1	46.5 µM (active) and 12.4 µM (active)

System: frog Estrogen Receptor (ER2), gene 100174814
Assay: ATG_frER2_XSP2: Attagene TRANS-FACTORIAL Multi-Species (XSP2) HepG2 Assay for frog Estrogen Receptor (ER2) (AID 2283828)
How it was run: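 Human liver HepG2, transient MRTU transfection (TRANS format, exogenous NR–Gal4). 24 h cpd exposure. Total RNA → RT → PCR → FAM label → HpaI cut → CE. Positive direction vs DMSO.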

Structure (SMILES)	AC50
O=c1c(O)c(-c2ccc(O)cc2)oc2cc(O)cc(O)c12	1.75 µM (active) and 945 nM (active)
BrCc1cccc(Oc2ccccc2)c1	15.7 µM (active) and 10.2 µM (active)
Cc1cc(=O)oc2cc(N(C)C)ccc12	48.9 µM (active)
Oc1ccc2cc(SSc3ccc4cc(O)ccc4c3)ccc2c1	925 nM (active) and 696 nM (active)
Clc1ccc(C(c2ccccc2Cl)C(Cl)Cl)cc1 (stereo unspecified)	1.34 µM (active) and 1.64 µM (active)
OCc1cccc(Oc2ccccc2)c1	27.5 µM (active) and 9.21 µM (active)
